From PubChem BioAssay AID651650 (Sanford-Burnham Center for Chemical Genomics, 2012)

What follows are compounds tested against Neuropilin-1 (Homo sapiens) (UniProt O14786) (assay: blockers of CendR peptide binding to NRP-1 – biochemical, FP and AlphaScreen panel, dose response (AID 651650)). Conditions: NRP-1 b1b2 / RPARPAR peptide binding, FP or AlphaScreen; run 1, at 100 µM (top of the series).
Neuropilin-1 (Homo sapiens), sequence (O14786 whole entry, looked up): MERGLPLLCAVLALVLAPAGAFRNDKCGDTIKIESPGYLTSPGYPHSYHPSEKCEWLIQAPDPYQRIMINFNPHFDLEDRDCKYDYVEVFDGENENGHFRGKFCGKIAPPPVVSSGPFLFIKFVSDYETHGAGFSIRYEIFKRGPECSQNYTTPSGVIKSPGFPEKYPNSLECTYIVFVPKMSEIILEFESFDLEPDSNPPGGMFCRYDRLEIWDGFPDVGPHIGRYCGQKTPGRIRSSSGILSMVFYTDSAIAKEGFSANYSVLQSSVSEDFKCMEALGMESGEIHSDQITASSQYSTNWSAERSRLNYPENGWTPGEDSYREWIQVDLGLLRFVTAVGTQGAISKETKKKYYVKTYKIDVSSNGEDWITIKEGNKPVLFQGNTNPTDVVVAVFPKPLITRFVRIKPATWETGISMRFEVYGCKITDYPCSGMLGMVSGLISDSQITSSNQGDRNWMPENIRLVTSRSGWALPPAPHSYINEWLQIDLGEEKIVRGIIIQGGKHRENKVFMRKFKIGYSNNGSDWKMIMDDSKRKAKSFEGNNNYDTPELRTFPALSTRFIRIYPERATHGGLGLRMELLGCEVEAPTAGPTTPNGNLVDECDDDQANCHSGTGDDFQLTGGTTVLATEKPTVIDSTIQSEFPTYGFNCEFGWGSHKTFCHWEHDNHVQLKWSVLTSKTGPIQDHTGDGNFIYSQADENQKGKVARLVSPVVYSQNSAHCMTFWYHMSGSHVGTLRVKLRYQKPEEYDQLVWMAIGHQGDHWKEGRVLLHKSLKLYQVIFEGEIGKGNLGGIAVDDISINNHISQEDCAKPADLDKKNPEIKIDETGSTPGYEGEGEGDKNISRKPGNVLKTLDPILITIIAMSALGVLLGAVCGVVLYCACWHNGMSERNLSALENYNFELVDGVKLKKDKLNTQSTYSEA

For `CCOC(=O)N1CCN(C(=O)Nc2ccc3nc(C)c(C)nc3c2)CC1`, which inhibition is on record?
Its inhibition is -6.06%.

`O=[N+]([O-])c1ccc(Cc2ccncc2)cc1` was tested. Which inhibition did it give?
Its inhibition is 15.9%.

For `CCOC(=O)Cc1csc(NC(=O)CSc2ncnc3c2cnn3-c2ccccc2Cl)n1`, which inhibition is on record?
The inhibition was 11.5%.

With `Cc1cccc(C)c1Nc1nnc(SCC(=O)Nc2cc(S(=O)(=O)N3CCCCC3)ccc2Cl)s1` as the compound, how does the inhibition read?
The inhibition was -15.9%.

With `CC(C)(C)OC(=O)N1CCC(NC(=O)c2nc[nH]c2C(=O)N2CCc3ccccc3C2)CC1` as the compound, how does the inhibition read?
Its inhibition is 25.2%.

Which inhibition does the source give for `Fc1cc(Cl)ccc1Nc1nc(NCc2ccccc2)nc2ccsc12` here?
Its inhibition is 23%.

`Cc1ccccc1Nc1cc(=O)oc2ccccc12` was tested. Which inhibition did it give?
The inhibition was 5.19%.

How did the inhibition turn out when `COc1cc2c(cc1OC)C(Nc1ccc(S(N)(=O)=O)cc1)=NC(C)(C)C2` was run?
Its inhibition is 71.9%.

Which inhibition does the source give for `c1cc(CNc2ccc3c(c2)OCO3)ccn1` here?
The inhibition was 27.1%.

With `COc1ccc(N(CC(=O)NCc2ccco2)C(=O)CCC(=O)Nc2ccccn2)cc1` as the compound, how does the inhibition read?
Its inhibition is -5.26%.

How did the inhibition turn out when `CCOc1ccccc1C1CC(=O)NC2=C1C(=O)CC(C)(C)C2` (stereo not drawn) was run?
The inhibition was 32%.

For `CN(c1ccc(OCC(=O)OCC(=O)Nc2ccc([N+](=O)[O-])cc2)cc1)S(=O)(=O)c1cccs1`, which inhibition is on record?
The inhibition was 58.7%.

For `CCCCOC(=O)c1ccc(NS(=O)(=O)c2cc(-c3nnnn3CC)ccc2OC)cc1`, which inhibition is on record?
The inhibition was 44.5%.

`CN(C)CCOC(c1ccc(Cl)cc1)c1ccccn1` (stereo not drawn) was tested. Which inhibition did it give?
Its inhibition is 32%.

How did the inhibition turn out when `CCOc1ccc(S(=O)(=O)N2CCN(C(=O)c3sccc3C)CC2)cc1` was run?
The inhibition was 101%.

For `COc1ccc(NC(=O)CN2CCN(c3c(C)cc(C)cc3C)CC2)cc1`, which inhibition is on record?
The inhibition was 2.2%.

With `Fc1cnc(N2CCOCC2)nc1N1CCOCC1` as the compound, how does the inhibition read?
The inhibition was 49%.

For `CC(Oc1ccccc1)C(=O)NC1=NCCS1` (stereo not drawn), which inhibition is on record?
Its inhibition is 51.9%.

How did the inhibition turn out when `C[C@@H](C(=O)Nc1cccnc1)n1c(=O)[nH]c2ccccc2c1=O` was run?
The inhibition was 44.7%.

Which inhibition does the source give for `COc1ccc(CCNC(=O)c2ccc(Cl)c(S(=O)(=O)N(C)c3ccccc3)c2)cc1` here?
The inhibition was -7.22%.

Which inhibition does the source give for `O=C(O)c1cccc(N2C(=O)c3cc([N+](=O)[O-])cc4cc([N+](=O)[O-])cc(c34)C2=O)c1` here?
Its inhibition is 32.7%.

How did the inhibition turn out when `Cc1ccc(C(=O)O)cc1NC(=O)Nc1cccc2ccccc12` was run?
The inhibition was 30.6%.

How did the inhibition turn out when `COc1ccc(S(=O)(=O)N2CCCCC2)cc1NC(=O)c1c(F)cccc1Cl` was run?
Its inhibition is 37.3%.

For `CC(=O)Oc1cc2c(c3ccccc13)CCC2=O`, which inhibition is on record?
Its inhibition is 23.4%.

How did the inhibition turn out when `CN(C)/C=C/c1c([N+](=O)[O-])c2ccc(O)cc2n1-c1ccccc1` was run?
Its inhibition is 39.4%.

With `COC(=O)[C@@]1(Cc2ccc(OC)cc2)[C@H]2c3cc(C(=O)N4CCCC4)n(CCN4CCOCC4)c3C[C@H]2CN1C(=O)c1ccccc1` as the compound, how does the inhibition read?
Its inhibition is 38.7%.

With `CCCc1c(C)nc(N2CCN(c3ccccc3OC)CC2)[nH]c1=O` as the compound, how does the inhibition read?
The inhibition was 37.3%.

For `Cc1ccccc1NC(=O)c1cccc(NC(=O)CCC(=O)O)c1`, which inhibition is on record?
The inhibition was 28.1%.

`O=C(NNc1ncnc2c1cnn2-c1ccc(F)cc1)c1ccco1` was tested. Which inhibition did it give?
The inhibition was 25.9%.

How did the inhibition turn out when `CC1(C(=O)NCc2cccc3ccccc23)CCN1Cc1cccc2c1OCO2` (stereo not drawn) was run?
The inhibition was 21%.

For `O=C(c1ccccn1)N1CCN(S(=O)(=O)c2ccccc2)CC1`, which inhibition is on record?
The inhibition was 80.9%.

Which inhibition does the source give for `CCn1ncc(Br)c1C(=O)N(C)C12CC3CC(CC(C3)C1)C2` here?
Its inhibition is 41.8%.

How did the inhibition turn out when `Clc1nc(-c2ccccn2)nc2scc(-c3ccccc3)c12` was run?
The inhibition was 7.99%.

`CSc1cccc(CN2CCN(Cc3ccccc3)C(CCO)C2)c1` (stereo not drawn) was tested. Which inhibition did it give?
Its inhibition is 48.8%.

With `Cc1cc(S(=O)(=O)NC2CCCCC2)ccc1OCC(=O)N1CCOCC1` as the compound, how does the inhibition read?
Its inhibition is 97.6%.

With `O=C(CSC1CN(C(c2ccccc2)c2ccccc2)C1)N/N=C/c1ccccc1` as the compound, how does the inhibition read?
Its inhibition is 53.3%.

How did the inhibition turn out when `COC(=O)C1N[C@@H]([C@@H](NC(=O)COc2ccccc2)C(=O)NCc2ccccc2)SC1(C)C` (stereo partly drawn) was run?
The inhibition was 18.2%.

Which inhibition does the source give for `O=C(O)CSc1nnc(-c2ccc(Cl)cc2Cl)n1-c1ccc(Cl)cc1` here?
The inhibition was 74.1%.
